Rows were chosen to be rich in hits. Some 11% of all compounds tested hit in one or more screens of this group.
ALDH1A1 block: blocks purified human ALDH1A1 activity. P00352. Purified ALDH1A1, NADH fluorescence, propionaldehyde substrate. Potency, µM (highest dose often 75.3 µM), without a hit: at the top dose activity, negative = inhibition, most hits filed as inhibitors. 220,000 tested, 7.3% active. AID 1030;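 note: potency is the fitted concentration of half-maximal effect; plate controls were no enzyme wells and a reference inhibitor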
Target sequence (P00352 whole entry, looked up): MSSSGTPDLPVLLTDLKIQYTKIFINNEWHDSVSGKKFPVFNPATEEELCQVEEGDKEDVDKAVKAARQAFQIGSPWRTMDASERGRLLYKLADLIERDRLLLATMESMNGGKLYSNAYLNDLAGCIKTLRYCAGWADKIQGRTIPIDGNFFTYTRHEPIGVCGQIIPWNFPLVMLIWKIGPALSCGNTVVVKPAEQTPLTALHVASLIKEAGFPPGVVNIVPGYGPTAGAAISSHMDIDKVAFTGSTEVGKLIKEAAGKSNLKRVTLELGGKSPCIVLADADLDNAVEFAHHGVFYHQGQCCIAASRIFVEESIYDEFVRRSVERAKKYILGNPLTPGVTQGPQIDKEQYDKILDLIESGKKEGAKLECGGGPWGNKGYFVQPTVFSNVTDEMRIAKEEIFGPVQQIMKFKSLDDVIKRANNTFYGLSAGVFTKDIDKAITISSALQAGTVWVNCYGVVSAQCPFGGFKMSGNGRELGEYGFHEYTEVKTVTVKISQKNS
HPGD inh: HPGD (human) dehydrogenase inhibition. 150,000 tested, 4.3% active. AID 894. P15428. purified HPGD, NADH fluorescence kinetic, PGE2 substrate. Potency, µM, for inactives: at the highest dose activity change, negative = inhibition, hits mostly inhibitors; note: potency is the fitted concentration of half-maximal effect
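NADH formation kinetics: reaction with 30 uM PGE2 and 1 mM NAD+ (final), 20 nM enzyme, Tris-HCl pH 8 with Tween 20, after 15 min compound preincubation at room temperature. Fluorescence change, last versus first of five reads.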
JMJD2E inh: inhibitors of human JMJD2E histone demethylase. Potency, µM (top dose mostly 57.1 µM), for inactives: top-dose activity change, negative = inhibition, actives largely listed as inhibitors. B2RXH2. 230,000 tested, 1.6% active. AID 2147. JMJD2E catalytic domain, FDH-coupled NADH fluorescence (FDH is formaldehyde dehydrogenase);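 note: potency is the fitted concentration of half-maximal effect; 0% = wells with enzyme and -100% = buffer wells without enzyme; nearly all actives have a fitted effect of over 50% in size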
PNC assembly inh: blocks assembly of the perinucleolar compartment. PC3M PTB-GFP, PNC prevalence imaging, 16 h; active compounds read low. activity change (PNC), negative = inhibition, % at 10 µM. 140,000 tested, 3.1% active. AID 2417;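 active = readout at or below -70, meaning at least 70% loss of cells showing the perinucleolar compartment, a nuclear body marking cancer cells; inconclusive = readout between -30 and a set limit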;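 note: plate controls were DMSO wells for no effect and camptothecin positive control wells for full effect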
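PC3M cells stably expressing PTB-GFP, 750–1000 cells/well, treated 16 h at 37 °C with compound (23 nl of library stock), in duplicate. After paraformaldehyde fixation and Hoechst stain, imaged at 20x; PNC prevalence scored by image analysis.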
An asterisk follows results filed as active; ? = inconclusive; nt = not tested or not shown; [ ] = dose if it differs, or a comment. Unless noted, calls come from the whole dose curve; as a rule, active = well fitted inhibition curve with a large enough effect (not every such curve was filed as active); inconclusive = small, poorly fitted or top-dose-only effect, or another doubt; inactive = no such curve, though single readings can be large or run the other way. Unless noted, % is set by controls: 0 for no effect and ±100 for the full control effect.

SMILES	ALDH1A1 block	HPGD inh	JMJD2E inh	PNC assembly inh
CCNC(=O)NC(=O)C(C)Sc1nc2cc(C(=O)OC)ccc2c(=O)n1-c1ccccc1 (configuration not stated)	22µM*	-7%	?	-19
COc1ccc(C(=O)COC(=O)CN2C(=O)C3C4C=CC(C5CC45)C3C2=O)cc1 (configuration not stated)	13µM*	-11%	-11%	-12
N#Cc1c(NC(=O)CN2CCN(C(=O)c3ccco3)CC2)sc2c1CCCCC2	7.1µM*	8.9µM*	-2%	-26
C=C1CCC[C@]2(C)C[C@H]3OC(=O)[C@H](CNCCc4ccccc4OC)C3CC12 (some centres not stated)	8.9µM*	-2%	-6%	nt
C=CCNC(=O)/C(C#N)=C/c1ccc(C(=O)O)cc1	6%	nt	-1%	nt
O=[N+]([O-])c1cc(Cl)ccc1-c1nc(-c2ccccc2)no1	-5%	14µM*	6%	?
COc1cccc(CNC(=O)CCl)c1	7.1µM*	-22%	4%	?
C[C@H]1Cc2c(COc3ccccc3)nc3c(c2CO1)CN(S(=O)(=O)c1ccc(Cl)c2nonc12)CC3	?	-4%	-2%[11.4 µM]	nt
COCCn1c(=O)[nH]c2cc(C(=O)NCC3CCCO3)ccc2c1=O (configuration not stated)	?	?	?	-4
Cc1c(C(=O)NCCSc2ccc(Cl)cc2)cccc1[N+](=O)[O-]	-12%	-14%	-8%	5
COc1ccc(CSc2nc(C)cc(=O)[nH]2)cc1Br	4%	16µM*	-3%	-22
CCN1CC(CN(C)Cc2nc(-c3ccc(C(F)(F)F)cc3)oc2C)CC1=O (configuration not stated)	3%	nt	?	nt
CC(CCc1ccccc1)NC(=O)/C=C/c1ccccc1 (configuration not stated)	11µM*	-4%	5%	52
CCCc1ccc(-c2cc(C(=O)Nc3ccc([N+](=O)[O-])cn3)c3ccccc3n2)cc1	-9%	nt	7%	-30
COc1ccc(/C=N/Nc2nccnc2Cl)c(OC)c1	-2%	nt	-9%	nt
CCn1c(=O)c(C(=O)Nc2ccccc2S(N)(=O)=O)c(O)c2ccccc21	0%	-2%	?	-10
O=[N+]([O-])c1cc(S(=O)(=O)Nc2cccc(C(F)(F)F)c2)ccc1-n1nnc2ccccc21	?	32µM*	5%	3
CCCCc1nnc(NC(=O)Cn2cnc3ccccc3c2=O)s1	-16%	nt	-3%	nt
C/C(=N\N=C(/N)c1nonc1N)c1ccc2c(c1)OCO2	nt	nt	3%	nt
CCN(CC)c1ccc(-c2nn3c(-c4n[nH]c5c4CCC5)nnc3s2)cc1	?	?	?	-99*
Cn1nc(C(=O)NCCOc2ccccc2)c2ccccc2c1=O	?	nt	-5%	nt
CC(C)(C)N1C(=O)[C@H]2[C@H]3[C@H](O)[C@H](O)C/C(=N/OC[C@@H](O)COCc4ccco4)[C@@H]3CC[C@@H]2C1=O	8%[13.5 µM]	nt	nt	nt
c1cc2c3c(c1)ccc1cccc(c13)C2	-5%	-8%	nt	nt
C/C(N)=C(/C#N)C(=O)CSc1nc2ccccc2c(=O)n1-c1ccccc1C	28µM*	-21%	15%	-22
CCC(NC(=O)c1ccccc1O)c1ccccc1 (configuration not stated)	?	?	?	-109*
SMILES	ALDH1A1 block	HPGD inh	JMJD2E inh	PNC assembly inh
CCCCC#CC1C=CC(Oc2cc(OC)c(OC)c(OC)c2)C(COC(=O)OCC)O1 (configuration not stated)	-4%[13.5 µM]	nt	nt	nt
Cc1ccccc1OCCCN1C(=O)C(=O)c2cccc(C)c21	0.11µM*	?	-7%	-15
CCOC(=O)/C(=C/c1ccccc1)NC(=O)c1ccco1	-7%	-9%	-8%	-81*
COC(=O)CCN1CCc2cc(N=Nc3ccc([N+](=O)[O-])cc3)ccc21	nt	nt	-6%	nt
COCCNC(=O)CSc1nc2nc(C)cc(C)n2n1	-9%	20µM*	-6%	-17
CCCCn1c(SCC(=O)OCC)nc2c1c(=O)[nH]c(=O)n2C	13µM*	?	3%	-119*
CCn1nnnc1-c1ccc(OC)c(S(=O)(=O)NCc2ccccc2)c1	1.9µM*	20µM*	7%	-4
c1csc(C(c2nnnn2C2CCCCC2)N2CCCC3(CCCCC3)C2)c1 (configuration not stated)	7.9µM*	-13%	6%	?
CC(=O)[C@@]1(O)CC[C@H]2[C@H]3C[C@@H](C)C4=CC(=O)C=C[C@]4(C)[C@@]3(F)[C@@H](O)C[C@]21C	-6%[20.9 µM]	-2%	4%[25.5 µM]	nt
COCCSc1ccccc1C(=O)N1CCc2ccccc2C1	1%	nt	?	nt
CCOC(=O)C1CCN(c2c(NCc3ccc(C(=O)NC4CCCC4)cc3)c(=O)c2=O)CC1	-10%	2µM*	6%	-13
COc1ccc(CNC(=O)CSc2ccsc2[N+](=O)[O-])cc1	14µM*	nt	-6%	nt
CCOC(=O)N1CCN(C(=O)CSCc2ccccc2Cl)CC1	-3%	0%	0%	47
Nc1nc2ccccc2nc1N	?	?	3.2µM*	-9
CC(=O)c1cccc(NC(=S)NC(=O)CC(C)(C)C)c1	-4%	16µM*	6%	14
O=C(C1CCCN(Cc2ccccc2Br)C1)N1CCCCC1 (configuration not stated)	-16%	25µM*	-27%	-17
O=C1c2cccnc2C(Nc2ccc(Br)cc2)N1Cc1cccs1 (configuration not stated)	6.3µM*	nt	?	nt
Cc1ccc(Cn2nnc3c(=O)[nH]c(C4CCN(S(=O)(=O)c5ccc(F)cc5)CC4)nc32)cc1	0%	-16%	-11%	122
O=C(Cc1ccccc1)NC1(Cc2ccc(O)cc2)CCCCC1	2%	nt	23%	nt
CC[C@H](C)[C@H](NC(=O)[C@H](CCCN=C(N)N)NC(=O)[C@H](CCCN=C(N)N)NC(=O)[C@H](CC(C)C)NC(=O)[C@H](Cc1ccccc1)NC(=O)CNC(=O)CN)C(=O)N[C@@H](CCCN=C(N)N)C(=O)N1CCC[C@H]1C(=O)N[C@@H](CCCCN)C(=O)N[C@@H](CC(C)C)C(=O)N[C@@H](CCCCN)C(=O)O	7%	nt	nt	nt
Cc1nn(CC(=O)Nc2ccc(C(=O)N3CCCCC3)cc2)c(=O)c2ccccc12	13µM*	1.1µM*	5%	-17
CCC1CCCCN1CCNC(=O)CCS(=O)(=O)c1ccc(Br)cc1 (configuration not stated)	-6%	-9%	2%	-25
Cc1cc(C(C)(C)C)cc(S(=O)(=O)Nc2cccc(C(=O)O)c2)c1C	?	-13%	8%	?
O=C1C=CC(O)(c2cc(=O)c3c(O)cc(O)cc3o2)C=C1	-2%	-8%	0%	-119*
NS(=O)(=O)c1ccc(NS(=O)(=O)c2ccc(NC(=S)Nc3ccccc3)cc2)cc1	?	-12%	-6%	-6
Cc1ccc(-c2ccc(SCC(=O)N3CCCc4ccccc43)nn2)cc1	?	-11%	-8%	38
Cc1ccc(Nc2ccc(NCc3ccccc3)nn2)cc1C	-4%	-24%	13%	22
CCCOc1ccc(NCC(=O)Nc2ccc(C)cc2C)cc1	2.2µM*	-2%	-2%	-29

Source: PubChem (National Center for Advancing Translational Sciences (NCATS))
